The sample as a whole holds a higher share of hits than the screen did.
BL2 CD40 inh: inhibitors of CD40-induced NF-kB signaling, primary screen, BL2 cells, luciferase reporter, single point | CD40L-induced, 4 h | actives 0.94% (n = 83,000) | inhibition, % at 10 µM;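 active = mean inhibition of at least 50% with a set share of replicates also reaching that level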;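 note: 0% = neutral control wells and 100% = IKK inhibitor VII at 50 µM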
* = called active by the depositor; [ ] = remark or other dose.

SMILES	BL2 CD40 inh
Cc1cc(C)nc(Sc2ncnc(N)c2[N+](=O)[O-])n1	82*
O=C(Cc1cccnc1)N1CC(=O)N2[C@H](C1)[C@H](c1ccc(/C=C/c3ccccc3)cc1)[C@@H]2CO	9[25 µM]
N#C[C@@H]1N[C@H](CO)[C@H]1c1ccc(C#CC2CCCC2)cc1	13
O=C(NCC1CC1)[C@H]1[C@H](CO)[C@H]2Cn3c(ccc(-c4cccnc4)c3=O)[C@H]2N1Cc1cocn1	-3[25 µM]
COc1cc(CN2CC3(CCN(S(=O)(=O)c4cn(C)cn4)CC3)c3c(n(C)c4cc(OC)ccc34)[C@H]2CO)cc(OC)c1	4[25 µM]
CC(=O)N(C)C[C@@H]1Oc2ccccc2CC(=O)N(C)C[C@H]1C	4
Cc1cc(C(=O)Nc2c(C)n(C)n(-c3ccccc3)c2=O)c(C)o1	5
Cc1cc(NCCN2CCOCC2)n2c(nc3ccccc32)c1C#N	3
O=C(c1cnccn1)N1CC(=O)N2[C@H](CO)[C@@H](c3ccc(-c4cccc(F)c4)cc3)[C@@H]2C1	-3[25 µM]
C/C=C/c1ccc(C2[C@H]3CNC[C@@H]2N3C(=O)Nc2ccc(C(F)(F)F)cc2)cc1 (stereo partly specified)	-5[25 µM]
Cn1cnc(S(=O)(=O)N2CCCCN3[C@H](CO)[C@@H](c4ccc(C#CC5CCCC5)cc4)[C@H]3C2)c1	9[25 µM]
O=C(CN1C(=O)c2ccccc2S1(=O)=O)c1ccc2c(c1)OCCO2	95*
Cc1ccc(S(=O)(=O)N2CCCC2CNC(=O)c2ccc3c(c2)OCO3)cc1 (stereo unspecified)	38*
Cc1noc(C)c1S(=O)(=O)N(C)C[C@H]1OCc2ccccc2-c2c(n(C)c3ccccc23)C(=O)N([C@@H](C)CO)C[C@@H]1C	32[25 µM]
COc1cccc(/C=N/NC(=O)CCn2nnc3ccccc32)c1	-14
N#CC1(NC(=O)COC(=O)c2ccc(Cl)nc2)CCCCC1	3
COc1cccc(NC(=O)N2C[C@H](O)COC[C@@H]3O[C@@H](CC(=O)N(C)C)CC[C@H]32)c1	-12[25 µM]
CN(Cc1ccccc1)C(=O)C(Cc1ccc2ccccc2c1)NC(=O)C1CCCN1C(=O)Nc1ccccc1[N+](=O)[O-] (stereo unspecified)	15[25 µM]
c1ccc(-c2nc(N3CCCCCC3)c3ccccc3n2)nc1	53*
Cc1cc(C(=O)NCCC(c2ccccc2)c2ccccc2)c(C)o1	80*
Cc1nc(-c2ccc(F)cc2)c(CC(=O)N(C)CC(=O)Nc2ccccc2Cl)s1	53*
CC=Cc1ccc2n(c1=O)C[C@H]1[C@H](CO)[C@@H](C(=O)NCc3ccccn3)[C@@H]2N1CC1CC1 (mixture of isomers)	-1[25 µM]
CC(C)C#Cc1ccc([C@H]2[C@@H](CO)N(C(=O)c3ccccn3)[C@H]2C#N)cc1	60*[25 µM]
CO[C@H]1CN(C)C(=O)c2cc(NC(=O)NC3CCCCC3)ccc2OC[C@H](C)N(C)C[C@@H]1C	3
Cc1ccc(-c2nn3c(C)nnc3c3ccccc23)cc1S(=O)(=O)NCc1ccccc1	44*
SMILES	BL2 CD40 inh
O=C(NC1CCCC1)N[C@@H]1C=C[C@H](CC(=O)N2CCOCC2)O[C@H]1CO	-4[25 µM]
C[C@@H]1CCCCO[C@H](CN(C)Cc2ccc(C(F)(F)F)cc2)[C@H](C)CN([C@@H](C)CO)C(=O)c2cc(NC(=O)NC3CCCCC3)ccc2O1	10
O=C(Nc1ccc(F)cc1)N1CCCCN2[C@H](CO)[C@H](c3ccc(C#CC4CC4)cc3)[C@@H]2C1	13[25 µM]
COc1cccc(S(=O)(=O)Nc2ccc3c(c2)[C@@H]2C[C@@H](CC(=O)NCc4ccccc4F)O[C@@H](CO)[C@@H]2O3)c1	1[25 µM]
CC(C)C#Cc1ccc([C@@H]2[C@H](CO)N3C(=O)CN(C(=O)NC4CCCCC4)C[C@@H]23)cc1	-2
CCCC(=O)Nc1ccc2c(c1)C(=O)N(C)C[C@@H](OC)[C@@H](C)CN(C(=O)c1ccccn1)[C@@H](C)CO2	-2[25 µM]
O=C(c1cnccn1)N1CC(=O)N2[C@H](CO)[C@@H](c3ccc(/C=C/c4ccccc4)cc3)[C@H]2C1	14[25 µM]
N#C[C@H]1[C@H](c2ccccc2-c2cccc(F)c2)[C@@H](CO)N1C(=O)C1CCCC1	4
O=C(Nc1cc(=O)[nH]c2nc(-c3ccc(Cl)cc3)nn12)c1ccccc1	12
Cc1ccc(OCC(=O)N2CCc3ccccc3C2)cc1C	-13
Cc1ccc(C(=O)NCCN(C)C)cc1C	12
O=C(c1cccc(F)c1)N1C[C@H]2[C@@H](c3ccccc31)[C@@H](CO)N2C(=O)c1ccccn1	-1[25 µM]
O=C(Nc1nc2c(s1)CCCC2)c1cccnc1	-67
O=C(C1CCCCC1)N1C[C@@H]2[C@H](c3ccccc31)[C@@H](CO)N2C(=O)c1ccccc1F	-1[25 µM]
COc1ccc(NC(=O)c2ccccc2NC(=O)c2ccco2)cc1	-8
OC[C@@H]1[C@H](c2ccc(-c3ccc(F)cc3)cc2)[C@@H]2CN(CCC(F)(F)F)CCCCN12	-17[25 µM]
C[C@@H]1CN(C)C(=O)c2ccccc2O[C@H]1CN(C)C	-55
CC(=O)NCc1nnc2c3ccccc3c(-c3ccccc3)nn12	16
Cc1csc(NC(=O)c2ccc(N3CCCC3=O)cc2)n1	92*
O=C(CNCCO)N1N=C(c2cccs2)CC1c1cccs1 (stereo unspecified)	31*
C[C@@H]1CN(C)C(=O)c2cc(NS(C)(=O)=O)ccc2O[C@@H]1CN(C)S(C)(=O)=O	-3
O=C(C[C@H]1C=C[C@@H](NC(=O)Nc2ccc3c(c2)OCO3)[C@H](CO)O1)NCc1ccccc1	-2
Cc1ccc(NC(=O)c2ccc3c(c2)NC(=O)CS3)nc1	-23
COC(=O)c1nn(-c2ccc(-c3ccccc3)cc2)cc1O	70*
COc1cccc(-c2ccc3c(c2)[C@@H]2[C@@H](CCN2C(=O)C2CCCCC2)[C@H](CO)N3)c1	-17[25 µM]

Screens from PubChem BioAssay.
